Here are results for 44 compounds from PubChem BioAssay AID2685 (National Center for Advancing Translational Sciences (NCATS), 2010).

The structures appear in SMILES notation. Hit rate of the full screen: of about 320,000 compounds, about 2,100 (0.66%) were called active. Not shown: some 53% with an inconclusive outcome. Calls follow the shape of the dose curve; as a rule, active = well fitted inhibition curve with a large enough effect in the signal ratio, with a control signal flat (not every such curve was filed as active); inconclusive = small, poorly fitted or top-dose-only effect, or effect the other way, or a change in a side signal; inactive = flat fitted curve, though single readings scatter; the % refers to the signal ratio. What follows is part of a selection rich in actives, with near analogues and random picks from the rest.
Potency is read from the fitted curve at half-maximal effect.

The nature of this assay: qHTS Assay for Lipid Storage Modulators in Drosophila S3 Cells.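 As to cell number change: cells counted by Cell Tracker Red CMTPX staining in the red channel.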 As to lipid storage change, negative = inhibition: % is scaled to controls: 0 for no effect and ±100 for the full control effect. The following applies: BODIPY lipid droplet fluorescence, 18-24 h, cells fed with added oleic acid; cell number change: measured here: cell count max response; series mostly up to 46.1 µM; lipid storage change, negative = inhibition: at the top concentration. The source says: NIH Molecular Libraries Probe Production Centers Network [MLPCN] NIH Chemical Genomics Center [NCGC] MLPCN Grant: 1 R03 MH085686-01 Assay Submitter (PI): Beller, Mathias; Max-Planck-Institut fur Biophysikalische Chemie NCGC Assay Overview: Storing lipids as a reservoir for energy or the anabolism of elementary metabolites is a common feature of probably all cells and is conserved from bacteria to humans. The universal cellular lipid storage organelle is the so-called lipid storage droplet (LD). Although ubiquitous, LDs share a simple structure composed of a hydrophobic core that harbors the storage lipids, which is shielded by a droplet-specific phospholipid monolayer to which proteins are attached. The current model of LD biogenesis involves an incorporation of the lipid core into the membrane leaflets of the endoplasmic reticulum (ER) followed by a subsequent budding-like maturation of a LD, which ultimately pinches off. Once released, LD volume can increase by localized lipogenesis or fusion of existing droplet. Storage lipids are re-mobilized enzymatically by lipase activity. Lipase regulation in the adipocyte is heavily studied and involves multiple components including catecholamine signaling, the LD-associated proteins Perilipin and comparative gene identification (CGI-58) and at least two lipases named hormone sensitive lipase (HSL) and adipocyte triglyceride lipase (ATGL). LD regulation outside of the adipocyte is poorly understood and only few components are known. However, there is an urgent need to learn more about ectopic fat depots as mislocalized storage of lipids, for example in the liver or muscle, is an eminent health problem associated with insulin resistance or the metabolic syndrome. We developed a laser-scanning cytometer assay to enable 1,536-well screening and combined the results of the small molecules screen with an RNAi database based on lipid storage.
Triacsin C (Sigma-Aldrich T-4540), an inhibitor of long-chain fatty acyl CoA synthetase that blocks synthesis of triglycerides, was used as a positive control for lipid under-storage. A total of 23 nL of compound solution of different concentrations were transferred to the assay plates using a Kalypsys pin tool equipped with a 1,536-pin array containing 10-nL slotted pins (FP1S10, 0.457-mm diameter, 50.8 mm long; V&P Scientific). One microliter of oleic acid (400 uM) was added, and the plate was lidded with stainless steel rubber gasket lined lids containing pinholes. […] Fluorescence was detected by excitation of the fluorophores with a 488-nm laser on an Acumen Explorer (TTP Lab Tech). The total intensity in channel 2 (500-530 nm) reflected lipid droplet accumulation. Cells were detected using channel 3 (575-640 nm) with 5-um width and 100-um depth filters. The ratio of the number of objects in PMT channel 2 over the number of objects in PMT channel 3 was also calculated. Percent activity was computed relative to an internal control (100% inhibited lipid droplet deposition due to the presence of 20 uM Triacsin C), which was added to 32 wells/plate.
For `CCC(=O)Nc1ccc(-c2nnc(SCC(=O)Nc3nccs3)n2C)cc1`, the “lipid storage change, negative = inhibition” value was 8.69% (inactive) and the cell number change was found to be 0.852%. On to `CC(=O)Nc1ccc(S(=O)(=O)N2CCCN(S(=O)(=O)c3ccc(NC(C)=O)cc3)CC2)cc1`, for which the “lipid storage change, negative = inhibition” value is 10.4% (inactive) and the cell number change was -11.8%. For `C=CCn1cccc(C(=O)Nc2ccc(Cl)cc2)c1=O` the same measures were 8.12% (inactive) and 6.52%.

Regarding `CC(/C=C/c1ccccc1)=N/NC(=O)c1cnccn1`, the “lipid storage change, negative = inhibition” value was 8.89% (inactive) and the cell number change worked out at 9.37%. Take `O=C(CSc1nnc(COc2ccccc2)o1)N1CCN(c2ccccc2)CC1`: the “lipid storage change, negative = inhibition” value is 2.5% (inactive) and the cell number change was 3.22%.

As for `COc1cccc(/C=C2\SC(=S)N(CCCC(=O)N3CCCCC3CCO)C2=O)c1` (configuration not stated), the call was inactive. Take `CCS(=O)(=O)N1CCC(C(=O)NCc2ccc(OC)cc2OC)CC1`: the “lipid storage change, negative = inhibition” value is -1.87% (inactive) and the cell number change worked out at 16%.

With `COc1ccccc1N=Nc1c(C)[nH]n(-c2ccccc2)c1=O`, the Potency is 14.6 µM (active) and the cell number change was 0.338%. Take `CN1/C(=C/C=C(/C#N)C(N)=O)C(C)(C)c2ccccc21`: the “lipid storage change, negative = inhibition” value was -1.55% (inactive) and the cell number change was 13.2%. With `CC1CC1C(=O)N(C)CC(=O)Nc1cccc(F)c1` (configuration not stated), the cell number change was -4.04% and the lipid storage change, negative = inhibition was -4.95% [at 0.0737 µM] (inactive). On to `CCOC(=O)Nc1ccc(S(=O)(=O)N2CCC(C)CC2)cc1`, for which the outcome was inactive and the cell number change is 5.9%. `OCCN(Cc1ccccc1)Cc1cccc(F)c1`: the “lipid storage change, negative = inhibition” value is 4.72% (inactive) and the cell number change was -7.51%. For `O=C(Cc1ccccc1)NC1CCN(C(=O)NCc2ccccc2)CC1` the same measures were -20.6% (inactive) and -0.661%. Consider `CCOc1ccc(S(=O)(=O)Nc2cccc(C(=O)N3CCN(c4ccc(OC)cc4)CC3)c2)cc1`, for which the “lipid storage change, negative = inhibition” value was 6.02% (inactive) and the cell number change stood at -10.3%. The like results for `CCc1ccc(-n2cnc3cc(C(=O)NCC(OC)OC)ccc32)cc1` were, in that order, 1% (inactive) and 2.84%. Turning to `CCc1cccc(OCC(=O)Nc2ccccc2N2CCCC2)c1`, the compound was called inactive and the cell number change is -24.4%. The like results for `Cc1ccc(C)c(NC(=O)C2CCCN2S(=O)(=O)c2ccc3c(c2)n(C)c(=O)c(=O)n3C)c1` (configuration not stated) were, in that order, “inactive” and 7.23%.

`COc1ccc([N+](=O)[O-])cc1NC(=O)c1ccccc1N(C)S(C)(=O)=O`: the “lipid storage change, negative = inhibition” value was -5.45% (inactive) and the cell number change was -12.5%. The like results for `CCOc1nc(SC(C(C)=O)C(=O)Nc2ccccc2)nc(N(C)C)n1` (configuration not stated) were, in that order, 3.93% (inactive) and -9.19%. For `COc1ccc(NC(=O)c2ccc(NCCCN3CCOCC3)c([N+](=O)[O-])c2)cc1` the same measures were 9.93% (inactive) and 0.55%. The like results for `O=C(CC1Sc2ccccc2NC1=O)Nc1cccc(-c2nnc3n2CCCCC3)c1` (configuration not stated) were, in that order, 1.89% (inactive) and 4.38%. As to `O=C(NC(Cc1ccccc1)C(=O)O)/C(=C/c1ccc(Cl)cc1)NC(=O)c1ccccc1` (configuration not stated), the “lipid storage change, negative = inhibition” value is -3.15% (inactive) and the cell number change was 1.96%. The like results for `C=CCOC(=O)C1=C(C)NC(=O)NC1c1cc2c(cc1Br)OCO2` (configuration not stated) were, in that order, -3.77% (inactive) and -17.1%.

Turning to `CC(C)(C)n1nc2c(c1NC(=O)c1ccc(Br)o1)CS(=O)C2` (configuration not stated), the “lipid storage change, negative = inhibition” value is -2.21% (inactive) and the cell number change worked out at 12.2%. Consider `O=C(CN1CCN(S(=O)(=O)c2ccc3ccccc3c2)CC1)Nc1ccc(N2CCOCC2)cc1`, for which the “lipid storage change, negative = inhibition” value is 4.39% (inactive) and the cell number change was -8.53%. As for `CCNc1nc(NCC)n2c(SCC(=O)Nc3ccccc3)nnc2n1`, the “lipid storage change, negative = inhibition” value was -3.31% (inactive) and the cell number change was determined as 9.23%. Turning to `CCOC(=O)c1sc2nc3n(c(=O)c2c1C)CCC3`, the “lipid storage change, negative = inhibition” value is 18.2% (inactive) and the cell number change is 7.44%.

Consider `Cc1ccc(S(=O)(=O)N2CCC(C(=O)OCC(=O)N3CCc4ccccc43)CC2)cc1`, for which the Potency is 7.31 µM (active) and the cell number change is -18.3%. Consider `Cc1ccc(S(=O)(=O)Cc2ccc([N+](=O)[O-])cc2)cc1`, for which the “lipid storage change, negative = inhibition” value was -23.4% (inactive) and the cell number change is -6.56%.

As to `Cc1ccc(/C=C/C(=O)N(Cc2cccs2)C2CCS(=O)(=O)C2)cc1` (configuration not stated), the “lipid storage change, negative = inhibition” value is 18.4% (inactive) and the cell number change is 11.3%. For `COC(=O)/C=C1/SC(=Nc2ccc(Cl)c(Cl)c2)NC1=O` the same measures were 19.2% (inactive) and 7.13%. For `O=C(NNC(=O)c1csc(-c2cccnc2)n1)c1ccccc1` the same measures were -0.436% (inactive) and 5.13%. As for `O=C(Nc1nccs1)c1ccc(-c2ccc(F)c(Cl)c2)o1`, the Potency is 10.3 µM (active) and the cell number change was -11.8%. Take `CCc1ccc(C(=O)/C=C/c2ccc([N+](=O)[O-])o2)cc1`: the Potency is 1.3 µM (active) and the cell number change worked out at -21.1%.

For the compound `CC(=O)Nc1cccc(C(=O)NC(C)c2ccc(S(N)(=O)=O)cc2)c1` (configuration not stated), the Potency was 1.64 µM (active) and the cell number change is 21.3%. As to `COc1ccc(OCC(=O)Nc2ccc(S(=O)(=O)N3CCN(C)CC3)cc2)cc1`, the “lipid storage change, negative = inhibition” value was -10.7% (inactive) and the cell number change is -8.24%. `O=S(=O)(CCc1ccccc1)N1CCOCC1`: the Potency was 5.8 µM (active) and the cell number change stood at 1.99%.

`COc1cccc(C2CCCN2Cc2nc(CC3CC3)no2)c1` (configuration not stated): the “lipid storage change, negative = inhibition” value is 13.7% (inactive) and the cell number change is -10.7%. For `Nc1c(C(=O)NCCc2ccccc2)nnn1Cc1ccc(Cl)cc1` the same measures were 8.7% (inactive) and -16.5%. Turning to `COc1ccc(NC(=O)C#Cc2ccccc2)cc1`, the Potency was 0.92 µM (active) and the cell number change is -23.3%. As for `N#C/C(=C\c1cccnc1)C(=O)Nc1ccccc1`, the “lipid storage change, negative = inhibition” value was 16% (inactive) and the cell number change was -2.7%. For `O=S(=O)(Cc1ccccc1)Nc1ccc(S(=O)(=O)N2CCCC2)cc1` the same measures were 12.9% (inactive) and -4.32%. For `CCOC(=O)CSC1=NC(=O)/C(=C/c2ccc(Br)cc2)S1` the same measures were 7.04% (inactive) and 1.95%. The like results for `Cc1cc(/C=C2\SC(=O)N(CC(=O)Nc3ccccc3F)C2=O)c(C)n1C` were, in that order, -0.336% (inactive) and 1.47%.
